Assay results as given in PubChem BioAssay AID1851 (National Center for Advancing Translational Sciences (NCATS), 2009).
Screen size: about 16,000 compounds; about 2,600 (16%) were called active. Not shown: some 20% with an inconclusive outcome. These entries were drawn from the full list. Values without a mark were called inactive. Calls follow the shape of the dose curve; as a rule, active = well fitted curve in the direction sought with a large enough effect; inconclusive = small, poorly fitted or top-dose-only effect, or effect the other way; inactive = no such curve, though single readings can be large or run the other way.

target: Cytochrome P450 2D6 (Homo sapiens) (UniProt P10635); test: Cytochrome panel assay with activity outcomes; conditions: recombinant CYP, pro-luciferin dealkylation, luminescence, p450-cyp2d6; series mostly up to 57.1 µM; activity, negative = inhibition: at the top concentration
% is scaled to controls: 0 for no effect and ±100 for the full control effect.

Cytochrome P450 2D6 (Homo sapiens), sequence (P10635 whole entry, looked up): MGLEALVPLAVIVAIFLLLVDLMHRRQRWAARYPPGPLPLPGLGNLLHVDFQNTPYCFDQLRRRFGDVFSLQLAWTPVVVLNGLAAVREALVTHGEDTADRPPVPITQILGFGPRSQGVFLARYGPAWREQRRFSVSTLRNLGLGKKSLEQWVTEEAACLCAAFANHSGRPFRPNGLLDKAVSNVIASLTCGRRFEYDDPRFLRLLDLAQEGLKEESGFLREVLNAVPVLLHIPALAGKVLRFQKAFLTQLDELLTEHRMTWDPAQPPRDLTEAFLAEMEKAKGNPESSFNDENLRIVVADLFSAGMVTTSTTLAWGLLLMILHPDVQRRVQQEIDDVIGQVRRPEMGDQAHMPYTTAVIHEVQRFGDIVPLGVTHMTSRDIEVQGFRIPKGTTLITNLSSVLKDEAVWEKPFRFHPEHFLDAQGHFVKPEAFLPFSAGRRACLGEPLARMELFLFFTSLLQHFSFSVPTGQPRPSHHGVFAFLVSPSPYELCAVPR

Going from COCCn1c(=O)c(-c2cn(C)c3ccccc23)nc2cnc(Oc3ccccc3)nc21 to COc1ccc(S(=O)(=O)n2ccc(-c3cnc(-c4ccccc4)s3)n2)cc1, the “activity, negative = inhibition” value falls from 8.26% to -30%.

Going from Cc1cc2ccccc2c(=O)n1CC(=O)NCC(=O)N1CCCC1 to CN(C)CCn1c(C(=O)O)cc2ccccc21, the “activity, negative = inhibition” value rises from 4.07% to 8.96%.

Compared with O=C(NN1C(=O)c2ccccc2C1=O)C1CCCCC1, Cc1ccc(C)n1NC(=O)c1ccccc1 is lower in “activity, negative = inhibition” value: -6.28% for the first, -10.9% for the second.

Compared with CCN(CC)C(=O)CCNS(=O)(=O)c1ccc(C)cc1, Cc1ccc(S(=O)(=O)NCCSc2nnnn2C)cc1 is lower in “activity, negative = inhibition” value: 23.4% for the first, 2.18% for the second.

First: Cc1cc(-c2ccc(Cl)cc2)oc(=O)c1NC(=O)c1ccccc1
Second: CN1c2ccccc2Oc2c(c(=O)n(C)c(=O)n2C)C1c1cccc([N+](=O)[O-])c1 (stereo not drawn)
The “activity, negative = inhibition” value of the first is lower: -25.3% for the first, 14.5% for the second.

Going from COc1cccc(Cn2c(=O)cnc3cnc(N(C)C)nc32)c1 to COc1ccc(/C=N/NC(=O)c2sccc2OCc2ccc(F)cc2)cc1OC, the “activity, negative = inhibition” value rises from -9.22% to 0.295%.

Compared with CCCCOc1ccc(C(=O)NCc2ccco2)cc1, COc1ccc(/C=N/NC(=O)c2ccn[nH]2)cc1COc1ccc(F)cc1 is higher in “activity, negative = inhibition” value: -28.9% for the first, -5.88% for the second.

Compared with O=C(NCCc1ccccc1)C(=O)NCC1(c2ccccc2)CCCC1, O=c1nc2ccccc2c2n1C[C@H](CN1CCN(c3ccccc3)CC1)N2 is lower in “activity, negative = inhibition” value: 22.4% for the first, -11.1% for the second.

In the case of CCCN1CNC(=S)N(c2cccc(C)c2C)C1, the “activity, negative = inhibition” value is reported as -4.4%.

In the case of Cc1ccc(S(=O)(=O)NCCn2c(C)cc3ccccc32)cc1, the AC50 is reported as 8.91 µM (active).
In the case of Cc1cc2ccccc2n1CCNC(=O)c1ccccc1, the AC50 is reported as 2.51 µM (active).
Cc1cc2ccccc2n1CCNC(=O)C1CCCC1 was tested, and the AC50 was 12.6 µM (active).
With CCCCCOc1ccc(C(=O)NCC2(c3ccccc3)CCOCC2)cc1 the AC50 was 17.8 µM (active).
For COc1ccc(/C=N/NC(=O)c2ccccc2)cc1CN1CCN(c2ccc(F)cc2)CC1, the AC50 was 25.1 µM (active).
With Cc1c(NCc2cc(Cl)ccc2O)c(=O)n(-c2ccccc2)n1C the AC50 was 6.31 µM (active).

Going from C[C@]12C=CC(=O)C=C1CC[C@@H]1[C@H]3C[C@@H](O)[C@](O)(C(=O)CO)[C@@]3(C)C[C@H](O)[C@]12F to Cc1c(O)c(=O)n(-c2ccccc2)n1C, the “activity, negative = inhibition” value falls from 4.42% [at 25.6 µM] to -4.44% [at 25.6 µM].

First: Cn1c(=O)c2[nH]c(CCCCc3nc4c([nH]3)c(=O)n(C)c(=S)n4C)nc2n(C)c1=S
Second: Cc1c(NC(=O)Nc2c(Cl)cccc2Cl)c(=O)n(-c2ccccc2)n1C
The activity, negative = inhibition of the first is lower: -8.04% [at 11.4 µM] for the first, -4.06% [at 11.4 µM] for the second.

O=C(O)/C=C(/C(=O)O)[C@]12CCN3CC4=CCO[C@@H]5CC(=O)N[C@@H]1[C@H]5[C@H]4C[C@H]32 gave an activity, negative = inhibition of -1.84% [at 11.4 µM].
